# Measurements as given in PubChem BioAssay (NCATS).
# Inconclusive results are not listed. Calls of active or inactive are those of the source. The call rests on the fitted dose curve; in most records, active means well fitted inhibition curve with a large enough effect; inconclusive means small, poorly fitted or top-dose-only effect; inactive means flat fitted curve, though single readings scatter.
# Target: Ubiquitin carboxyl-terminal hydrolase 1 (Homo sapiens) (UniProt O94782)
# Test: Inhibitors of USP1/UAF1: Pilot qHTS (AID 504865); further: nearly all actives have a fitted effect of over 35% in size;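 on activity change, negative = inhibition: rhodamine fluorescence freed from ubiquitin-rhodamine substrate followed over time; top concentration of the series differs between compounds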
# Settings: purified USP1/UAF1, Ub-rhodamine cleavage fluorescence; series mostly up to 114 µM; activity change, negative = inhibition: at the top concentration
# Summary of the method: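 In 50mM HEPES pH 7.8 containing 0.5mM EDTA, 1mM TCEP, 0.1 mg/ml BSA and 0.01% Tween-20, 1nM USP1/UAF1 is exposed to compound for 15 min, then Ub-Rho (150nM final) is added and fluorescence is read over time.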
# On the % scale 0 is the no-effect control and ±100 the full control effect; potency means the concentration at half of the fitted maximal effect.
# Ubiquitin carboxyl-terminal hydrolase 1 (Homo sapiens), sequence (O94782 whole entry, looked up): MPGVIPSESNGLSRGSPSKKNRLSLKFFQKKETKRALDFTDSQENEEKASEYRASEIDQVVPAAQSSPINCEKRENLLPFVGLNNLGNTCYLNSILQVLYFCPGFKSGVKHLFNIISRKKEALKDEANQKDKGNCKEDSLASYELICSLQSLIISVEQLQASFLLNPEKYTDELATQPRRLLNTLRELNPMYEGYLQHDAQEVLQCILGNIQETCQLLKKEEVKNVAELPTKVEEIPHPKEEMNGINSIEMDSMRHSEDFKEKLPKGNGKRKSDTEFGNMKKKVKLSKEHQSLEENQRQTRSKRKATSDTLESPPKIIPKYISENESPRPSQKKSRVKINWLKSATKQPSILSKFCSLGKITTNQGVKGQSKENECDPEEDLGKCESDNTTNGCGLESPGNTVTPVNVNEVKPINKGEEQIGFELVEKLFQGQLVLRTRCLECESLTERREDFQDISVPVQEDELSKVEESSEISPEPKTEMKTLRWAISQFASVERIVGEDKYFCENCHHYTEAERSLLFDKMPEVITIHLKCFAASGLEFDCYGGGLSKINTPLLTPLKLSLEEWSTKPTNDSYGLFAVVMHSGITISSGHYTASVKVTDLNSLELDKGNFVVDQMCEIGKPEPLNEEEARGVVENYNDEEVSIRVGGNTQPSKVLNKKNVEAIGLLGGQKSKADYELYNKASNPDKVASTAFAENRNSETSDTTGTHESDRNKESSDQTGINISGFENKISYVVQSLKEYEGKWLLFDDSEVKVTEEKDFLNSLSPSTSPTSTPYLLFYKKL
SMILES,"activity change, negative = inhibition",Potency
COc1ccc(/C=N/NC(=O)c2ccncc2)cc1OC,-9.1% (inactive),–
CC1(COc2ccc(CC3SC(=O)NC3=O)cc2)CCCCC1 (stereo not drawn),–,20 µM (active)
CC(=O)Nc1ccc(CC(=O)O)cc1,-0.304% (inactive),–
COc1ccc(C(=O)c2ccccc2O)c(O)c1,6.04% [at 54.9 µM] (inactive),–
O=C(CCCN1CC=C(n2c(=O)[nH]c3ccccc32)CC1)c1ccc(F)cc1,3.76% [at 54.9 µM] (inactive),–
Cc1c[nH]c2ccccc12,0.815% (inactive),–
NC(=S)N/N=C/c1cccnc1,-7.81% (inactive),–
O=C(O)CCC(=O)Nc1ccc(S(=O)(=O)Nc2nccs2)cc1,-7.08% [at 54.9 µM] (inactive),–
C=CCN1CCc2nc(N)sc2CC1,-8.58% (inactive),–
CCN1/C(=C/C=C/c2sc3ccccc3[n+]2CC)Sc2ccccc21,–,44.7 µM (active)
O=C(O)Cc1csc(-c2ccc(Cl)cc2)n1,-2.24% (inactive),–
CCCCNc1ccc(C(=O)OCCOCCOCCOCCOCCOCCOCCOCCOCCOC)cc1,12.4% [at 54.9 µM] (inactive),–
CCOc1cc(OCC)c(C(=O)CCC(=O)O)cc1OCC,-7.95% (inactive),–
CCCc1ncc(C[n+]2ccccc2C)c(N)n1,5.79% [at 54.9 µM] (inactive),–
COc1cc(N)c(Cl)cc1C(=O)NC1CCN(Cc2ccccc2)CC1,–,inactive
CC(=O)NO,-5.42% (inactive),–
NCCNC(=O)c1ccc(Cl)cn1,0.0366% (inactive),–
CC(=O)Oc1ccc(C)cc1,0.161% (inactive),–
Nc1nc(-c2ccccc2)c(Br)c(=O)[nH]1,-4.01% (inactive),–

SMILES,"activity change, negative = inhibition",Potency
COc1cc(C(=O)NCc2ccc(OCCN(C)C)cc2)cc(OC)c1OC,–,inactive
COc1cc(C(=S)N2CCOCC2)ccc1O,-7.7% (inactive),–
CC(=O)O[C@H]1C[C@@H]2CC[C@@H]3[C@H](CC[C@@]4(C)[C@H]3C[C@H]([N+]3(C)CCCCC3)[C@@H]4OC(C)=O)[C@@]2(C)C[C@@H]1N1CCCCC1,-4.27% (inactive),–
COP(=O)(OC)OC(c1ccc(Cl)cc1)P(=O)(OC)OC (stereo not drawn),-5.82% (inactive),–
Cc1cccc(C)c1NC(=O)c1ccccc1C(=O)O,-8.19% (inactive),–
CN1CCN(c2c(F)cc3c(=O)c(C(=O)O)cn4c3c2SCC4)CC1,-6.84% (inactive),–
CC(=O)OC[C@H]1O[C@@H](n2ncc(=O)[nH]c2=O)[C@H](OC(C)=O)[C@@H]1OC(C)=O,-7.02% (inactive),–
CN1CCN(c2cc3c(cc2F)c(=O)c(C(=O)O)cn3-c2ccc(F)cc2)CC1,-4.79% (inactive),–
CC(=O)NC(=O)c1ccccc1O,-6.47% (inactive),–
CC(=O)O[C@]1(C(C)=O)CC[C@H]2[C@@H]3C=C(Cl)C4=CC(=O)CC[C@]4(C)[C@H]3CC[C@@]21C,-8.52% (inactive),–
NCc1ccccc1Sc1ccccc1CO,-7.68% (inactive),–
NS(=O)(=O)c1cc(C(=O)O)cc(N2CCCC2)c1Oc1ccccc1,2.37% [at 54.9 µM] (inactive),–
NC(=O)C1(N2CCCCC2)CCN(CCCC(=O)c2ccc(F)cc2)CC1,-5.5% (inactive),–
CC(C(=O)O)c1cccc(Oc2ccccc2)c1 (stereo not drawn),-8.95% (inactive),–
Cc1ccc2c(Br)cc(Br)c(O)c2n1,-11.1% (inactive),–
OCc1ccccn1,-4.76% (inactive),–
O=C(Nc1ccc([N+](=O)[O-])cc1)Nc1ccc([N+](=O)[O-])cc1,-8.84% (inactive),–
CC(C)(Cc1c[nH]c2ccccc12)NCC(O)COc1ccccc1C#N (stereo not drawn),-9.2% (inactive),–
COc1ccc(CN(CCN(C)C)c2ncccn2)cc1,-1.6% (inactive),–
